# Screens from PubChem BioAssay.
# FLuc modulator: inhibits or activates purified firefly luciferase, miR-21 counter-screen; purified FLuc, Km substrates, luminescence inhibition; Potency, µM (titrated, usually from 57.5 µM), for the others: at the highest dose activity change, negative = inhibition, most hits filed as inhibitors; 360,000 tested, 6.9% active; AID 588342;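 also: plate controls were vehicle for no effect and reference inhibitor for full effect; nearly all actives have a fitted effect of over 55% in size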
# Target sequence (P08659 whole entry, looked up): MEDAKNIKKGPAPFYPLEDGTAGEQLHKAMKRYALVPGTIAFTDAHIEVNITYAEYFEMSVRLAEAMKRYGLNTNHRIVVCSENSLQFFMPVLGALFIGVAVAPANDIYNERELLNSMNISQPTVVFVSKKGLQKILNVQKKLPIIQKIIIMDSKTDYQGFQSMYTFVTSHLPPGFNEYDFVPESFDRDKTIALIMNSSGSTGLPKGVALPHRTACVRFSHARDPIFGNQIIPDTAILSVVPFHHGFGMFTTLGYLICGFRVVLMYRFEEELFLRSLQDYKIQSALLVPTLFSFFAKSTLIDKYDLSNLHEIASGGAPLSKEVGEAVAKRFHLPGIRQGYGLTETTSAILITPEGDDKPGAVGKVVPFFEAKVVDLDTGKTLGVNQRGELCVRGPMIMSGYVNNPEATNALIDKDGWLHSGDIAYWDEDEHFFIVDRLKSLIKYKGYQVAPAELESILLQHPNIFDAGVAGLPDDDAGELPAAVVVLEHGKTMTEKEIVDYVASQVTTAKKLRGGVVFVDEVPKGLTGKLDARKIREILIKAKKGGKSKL
#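 Purified P. pyralis luciferase, 10 nM final, with Km-level 10 uM D-luciferin and 10 uM ATP in 50 mM Tris acetate pH 7.5, 10 mM Mg acetate, 0.01% Tween-20, 0.05% BSA; 6-point qHTS titration about 60 µM downward; luminescence read.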
# NPC1 promoter act: NPC1 promoter activation; Huh7 NPC1 promoter luciferase reporter, 24 h; Potency, µM (titrated, usually from 9.22 µM), without a hit: at the highest dose activation, actives largely listed as activators; 320,000 tested, 2.4% active; AID 485313; also: % of control where 0% means no effect; nearly all actives have a fitted effect of over 60% in size
#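 Stably transfected Huh7 (NPC1 promoter→luciferase), 1500 cells/well in Opti-MEM + 10% FBS, 2 h settle, then compound 24 h at 37 °C. Luminescence after 10 min with Amplite reagent.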
# ELG1 genotoxic: genotoxicity induction in ELG1-luciferase HEK293T cells | 330,000 tested, 1.3% active | HEK293T ELG1-luciferase reporter, luminescence, 16 h | Potency, µM (series often up to 46 µM), inactives show at the highest dose activity change, positive = activation, hits mostly activators; also: % of control where 0% means no effect; nearly all actives have a fitted effect of over 60% in size
#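 Genotoxic stress is detected as increased luminescence from luciferase-tagged ELG1 in HEK293T cells, measured with ONE-Glo after a 16 hr treatment at 37 °C.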
# Luc counter: Kinase-Glo luciferase inhibition (counter-screen) | Kinase-Glo luciferase, ATP luminescence, 8 min | Q27757 | 200,000 tested, 0.28% active | Potency, µM (series often up to 38.3 µM), inactives show top-dose activity change, negative = inhibition, usual class: inhibitors; also: % is scaled to controls: 0 for no effect and ±100 for the full control effect; nearly all actives have a fitted effect of over 60% in size
#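 Compounds were added to a substrate mix at pH 7.2 (50 mM imidazole, 10 uM ATP, within the enzyme's linear range), followed by Kinase-Glo detection reagent; luminescence was measured after 8 minutes at ambient temperature.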
# SMN2 splice enh: enhancers of SMN2 splice variant expression; HEK293 SMN2-luciferase splicing reporter, luminescence, 30-36 h; Potency, µM (highest dose often 46.1 µM), for inactives: top-dose activity change, positive = activation, hits mostly activators; 210,000 tested, 2.8% active; also: % of control where 0% means no effect; nearly all actives have a fitted effect of over 55% in size
#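 HEK293 cells carry an SMN2 minigene-luciferase reporter in which exon 7 inclusion puts luciferase in frame. Cells were seeded at 2000 cells/well, attached for 10-12 hours, then exposed to compounds for 30-36 hours at 37C before ONE-Glo luminescence.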
# Rab9 promoter act: activators of Rab9 promoter. Potency, µM (doses to about 9.22 µM), without a hit: at the highest dose activation, negative = inhibition, hits mostly activators. 320,000 tested, 2.8% active. Huh7 Rab9 promoter-luciferase reporter, luminescence, 24 h; also: % of control where 0% means no effect; nearly all actives have a fitted effect of over 60% in size
#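 Promoter activation is measured as luciferase luminescence in Huh7 cells stably transfected with a Rab9 promoter–luciferase construct, following 24 h compound exposure at 37 °C and 10 min reagent incubation at ambient temperature.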
# An asterisk follows results filed as active; u = inconclusive; x = not tested or not shown; [ ] = remark or other dose. Shown are actives, neighbours in structure and some others; about 7.3% of the full set was active somewhere. Calls follow the shape of the dose curve; as a rule, active = well fitted curve in the direction sought with a large enough effect; inconclusive = small, poorly fitted or top-dose-only effect, or another doubt; inactive = no such curve, though single readings can be large; an effect the other way counts as inactive or inconclusive. Potency is read from the fitted curve at half-maximal effect.
SMILES,FLuc modulator,NPC1 promoter act,ELG1 genotoxic,Luc counter,SMN2 splice enh,Rab9 promoter act
CC(C)(C)NC(=O)C(=O)N/N=C/c1cccs1,15µM*,u,u,-5%,u,1.8µM*
Cc1c(Cl)cccc1-c1ccc(/C=C(\C#N)c2nc3ccccc3[nH]2)o1,u,x,x,x,-9%,x
CCOC(=O)CN(Cc1sccc1C)C(=O)Nc1ccc(OC)cc1OC,-25%,-3%,-2%,-1%,-14%,-3%
COC(=O)c1sc(NC(=O)c2oc3ccccc3c2C)nc1C,u,u,2.3µM*,1%,7.1µM*,u
Oc1ccc(/C=N/n2c(-c3ccco3)csc2=Nc2cccnc2)c(O)c1,u,-1%,7%,3%,-28%,-18%
Cc1sc2ncn(CC(=O)N3CCC(C(N)=O)CC3)c(=O)c2c1S(=O)(=O)N1CCOCC1,-1%,-1%,0%,x,x,2%
COc1ccc2nc(NC(=O)c3ccc(F)cc3)sc2c1,0.85µM*,2.5µM*,u,x,x,1.4µM*
O=C(c1ccc(Cl)cc1)N(Cc1ccccc1F)N1C(=O)CCCC1=O,3%,0%,-4%,-1%,-2%,u
Cc1ccc(NC(=O)Nc2nc3c(s2)CCCCCC3)cc1C,-1%,x,x,x,x,x
COc1cccc(-c2cc(C(=O)Nc3cccnc3)no2)c1,1.3µM*,-2%,u,-9%,-8%,-1%
CC(=O)c1ccc(NC(=O)CSc2nccn2C)cc1,-8%,22%,13%,x,x,11%
O=C1C(Cl)=C(Nc2ccc(O)cc2)C(=O)c2ccccc21,u,-36%,-9%,x,x,-46%
CCS(=O)(=O)c1ccccc1C(=O)N(Cc1cccnc1)c1nc2cc(C)c(C)cc2s1,21µM*,x,x,x,x,x
Cc1ccc(CN(Cc2ccco2)C(=O)COc2ccc(C)c(C)c2)cc1,u,x,x,x,-18%,x
COc1cc(NC(=O)c2cc(-c3cccc(OC)c3)n[nH]2)cc(OC)c1,12µM*,x,x,x,x,x
O=C(N/N=C/c1ccncc1)c1cccs1,u,19%,u,x,x,10%
CC1CCN(c2nc3ccc(C(=O)O)cc3s2)CC1,0.21µM*,-48%,-23%,-5%,-53%,-49%
O=C(NC(=S)Nc1ccc2nc[nH]c2c1)c1ccccc1,u,2.8µM*,u,x,x,4µM*
Cc1csc(SCC(=O)Nc2sccc2C(N)=O)n1,u,u,u,-15%,13µM*,u
CC(C)Oc1ccc(CCC(=O)NNC(=O)c2ccccc2C(=O)O)cc1,-8%,6%,2%,x,x,-2%
Cc1ccc2scc(N3CCN(c4ccccc4)CC3)c(=O)c2c1,17µM*,x,x,x,x,x
CC(=O)N(C)c1ccc(N=Nc2c(C)[nH]n(-c3ccccc3)c2=O)cc1,-15%,0%,-7%,x,x,-10%
Cn1c(=O)c2c(ncn2CC(=O)Nc2nc3ccc(F)cc3s2)n(C)c1=O,u,0%,14%,-4%,3%,-2%
CCCCn1c(=NC(=O)c2ccco2)c(C(=O)OCC)cc2c(=O)n3cccc(C)c3nc21,0%,0%,-7%,x,x,-5%
CCOC(=O)N/N=C(\C)c1ccc(Br)cc1,17µM*,12%,u,15%,-11%,17%
SMILES,FLuc modulator,NPC1 promoter act,ELG1 genotoxic,Luc counter,SMN2 splice enh,Rab9 promoter act
CC(C)(C)c1ccc(C(=O)Nc2cccc(C(=O)N3CCOCC3)c2)cc1,0.54µM*,1.3µM*,u,x,x,0.89µM*
N#Cc1ccc(C(=O)Nc2ccn(-c3ccccc3)n2)cc1,u,-1%,-7%,1%,-53%,-11%
CC(=O)c1cnc(Nc2cccc(Cl)c2Cl)s1,u,23%,u,-5%,13µM*,u
CN(C)S(=O)(=O)c1ccc(C(=O)OCC2CC2(Cl)Cl)cc1 (stereo unspecified),-5%,-1%,-3%,x,x,11%
Cc1ccccc1CCN(C(=O)Cn1nnc2ccccc21)C(C(=O)NC(C)(C)C)c1ccsc1 (stereo unspecified),-2%,-2%,u,1%,31%,-7%
CCOc1ccc(Nc2ccc([N+](=O)[O-])c3nonc23)cc1,12µM*,u,20%,x,x,4.5µM*
O=C(/C=C/c1ccccc1)Nc1cc(C(=O)O)cc(C(=O)O)c1,-19%,1%,1%,2%,-2%,0%
Cc1nn(CC(=O)NCc2ccccc2Cl)c(C)c1[N+](=O)[O-],-11%,8%,0%,-1%,-1%,1%
COc1cccc(CN(C)C(=O)c2ccccc2Sc2ccccc2C#N)c1OC,8.5µM*,0.32µM*,12%,x,x,0.45µM*
COc1ccc(CC(=O)NCc2ccc3c(c2)CCN3C(=O)c2ccc(Cl)cc2)cc1OC,-19%,x,x,x,x,x
CCN(c1ccccc1)S(=O)(=O)c1ccc(NC(=O)c2cc(=O)c3c(C)cc(C)cc3o2)cc1,-1%,x,x,x,7%,x
CN(C(=O)COC(=O)CCC(=O)c1ccccc1)c1c(N)n(Cc2ccccc2)c(=O)[nH]c1=O,-2%,-1%,4%,x,x,-3%
Fc1ccc(/C=C\c2nccc3c2[nH]c2ccccc23)cc1,5.4µM*,20%,9%,-9%,16%,18%
CC1C/C(=C\c2cccnc2)C(=O)/C(=C/c2cccnc2)C1 (stereo unspecified),-5%,-34%,-15%,2%,2%[1.84 µM],-48%
O=C(Nc1ccccc1)N1CCCN(Cc2c(F)cccc2Cl)CC1,-3%,4%,-3%,x,x,2%
O=C1c2ccccc2C(=O)N1Cc1cc(-c2ccccc2)no1,-12%,0%,-1%,4%,-77%,-7%
CCCc1cnc2c(c1SCc1cccc(C)c1)c(=O)n(C)c(=O)n2C,-1%,x,x,x,x,x
COc1ccc(C)c2sc(NC(=O)c3ccc(S(=O)(=O)N4CCOCC4)cc3)nc12,-18%,x,x,x,x,x
Cc1ccc2nc(-c3sc4nc(C)ccc4c3N)[nH]c2c1,1.2µM*,3.2µM*,u,-11%,2.2µM*,3.2µM*
CCN(CC)c1ccc(NC(=O)c2cc(Cl)ccc2OC)cc1,15µM*,16%,9%,17%,4%,16%
O=C(Nc1cccc(-c2cn3cccnc3n2)c1)c1cccs1,u,0%,1%,2%,13%,-3%
CSc1ncccc1C(=O)OCC(=O)c1cc(C)n(CC2CCCO2)c1C (stereo unspecified),0.6µM*,1.1µM*,u,x,x,0.4µM*
